# The source made the active and inactive calls. How the source made its calls: active means hit-call score of the fitted dose curve at least 0.9, where 1 is the maximum; inactive means score below 0.9.
# Experiment: CCTE_Simmons_MITO_basal_resp_rate: CCTE's HepG2 Seahorse XF Respirometric Screening Assay at Basal Respiratory State, Simmons Lab (AID 2284001)
# Details: actives raise or lower the signal
# Method: CCTE_Simmons_MITO is cell-based, respirometric assay using HepG2 cells and a Seahorse XF Analyzer to measure oxygen consumption rates over four temporal phases spanning a total of 72 minutes: pre-injection (pre-treatment), basal (following test compound injection), maximal (following FCCP uncoupler injection), and inhibited (following rotenone/antimycin A injection)CCTE_Simmons_MITO_basal_resp_rate is one of 4 assay components calculated from the CCTE_Simmons_MITO assay. It is designed to make measurements of basal respiration using a form of respirometric reporter, as detected with […] signals by Seahorse XF96 technology. Data from the assay component CCTE_Simmons_MITO_basal_resp_rate was analyzed at the endpoint, CCTE_Simmons_MITO_basal_resp_rate_OCR, with bidirectional fitting relative to DMSO as the negative control and baseline of activity. Using a type of respirometric reporter, measures of basal respiration for gain or loss-of-signal activity can be used to understand cellular oxygen consumption as it relates to cellular respiration. To generalize the intended target to other relatable targets, this assay endpoint is annotated to the mitochondria intended target family, where the subfamily is respiration.
# Test chemicals were administered as a titrated series of 7 concentrations from 125 nM up to 100 uM [final] prior to kinetic endpoint detection at 6 minute intervals [3 min mix followed by 3 minutes measure] for 72 minutes. Three biological replicates of technical singles were run for every chemical concentration tested. Dimethylsulfoxide [DMSO] was used as the vehicle control. The electron transport chain inhibitor fenpyroximate was used as the positive control for decreased basal respiration and was administered as a titrated series of 6 concentrations from 250 nM up to 2.75 uM [final] with technical triplicates for the top concentration only. The uncoupler 2,4-dintirophenol was used as the positive control for increased basal respiration and was administered as a titrated series of 6 concentrations from 938 nM up to 40 uM [final] with technical triplicates for the top concentration only. A Seahorse XF Analzyer is required to measure the response.
Structure (SMILES),outcome,AC50
CC(C)(O)c1ccc(CNC(=O)c2cccnc2Oc2ccc(F)cc2)cc1,inactive,
CC(=O)O[C@]1(C(C)=O)CC[C@H]2[C@@H]3C=C(Cl)C4=CC(=O)[C@@H]5C[C@@H]5[C@]4(C)[C@H]3CC[C@@]21C,,29 µM (active)
O=C1OC(c2ccc(O)cc2)(c2ccc(O)cc2)c2ccccc21,,32.6 µM (active)
CCN(CC)CCOc1ccc(C(=C(Cl)c2ccccc2)c2ccccc2)cc1,inactive,
Cc1c(C)c2c(c(C)c1O)CCC(C)(COc1ccc(CC3SC(=O)NC3=O)cc1)O2 (stereo unspecified),,3.22 µM (active)
CC(C)OC(=O)C(C)(C)Oc1ccc(C(=O)c2ccc(Cl)cc2)cc1,,30.5 µM (active)
Cc1cc(SC2=C(O)C[C@@](CCc3ccc(N)cc3)(C(C)C)OC2=O)c(C(C)(C)C)cc1CO,inactive,
Cc1ccc(C(C)(C)C)c(O)c1,,44.6 µM (active)
CCCCCCC(C=O)=Cc1ccccc1,inactive,
CCc1cc(C2=C(C(=O)O)N(c3ccccc3C(F)(F)F)S(=O)(=O)c3ccccc32)cc2c1OCO2,inactive,
Cc1cc(Cc2ccc(N)c(C)c2)ccc1N,inactive,

# — PubChem BioAssay (EPA / NIEHS)
